Screening results from PubChem BioAssay.
An excerpt weighted towards active compounds, which were near 17% of everything screened.
DT40 TDP1 no CPT: qHTS for Inhibitors of human tyrosyl-DNA phosphodiesterase 1 (TDP1): qHTS in cells in absence of CPT | DT40 Tdp1-/- hTDP1 cells, no CPT, ATP luminescence, 48 h | Potency, µM (doses to about 46.2 µM), usual class: inhibitors | actives 15% (n = 420,000) | AID 686978, 2013; further: nearly all actives have a fitted effect of over 55% in size
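Chicken DT40 Tdp1-/- cells stably complemented with human TDP1 were seeded at 400 cells/well with DMSO in place of 20 nM camptothecin. After compound pinning, cells grew at least 48 hr at 37 °C; viability read by CellTiter-Glo luminescence.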
ATXN2 expr inh: inhibitors of ATXN2 expression; AID 1745845; actives 0.72% (n = 360,000); HEK-293 ATXN2-luciferase reporter, luminescence, 24 h; Potency, µM (top dose mostly 57 µM), most hits filed as inhibitors; further: nearly all actives have a fitted effect of over 55% in size
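ATXN2-luciferase reporter cells (luciferase flanked by upstream and downstream ATXN2 gene portions) were treated 24 h at 37 °C with compounds at up to 57 uM. SteadyGlo luminescence gave expression; GF-AFC fluorescence gave viability.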
ATXN viability: viability counter-screen for ATXN expression inhibitors | actives 0.49% (n = 400,000) | S2 cells (HEK-293 line with an ATXN2-luciferase reporter) viability, CellTiter-Fluor protease fluorescence, 24 h | Potency, µM (series often up to 56.7 µM), most hits filed as cytotoxic; further: nearly all actives have a fitted effect of over 40% in size
HepG2 viability: counter-screen for TGF-b inhibitors: cytotoxicity in HepG2 cells; HepG2 CAGA-GFP viability, ATP luminescence, 18 h; Potency, µM (highest dose often 46.1 µM), actives largely listed as cytotoxic; actives 0.76% (n = 410,000); AID 588856
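HepG2 CAGA-GFP cells (1000/well, DMEM with 1% FBS) received compound, then TGF-beta at 500 pg/mL final, and were incubated 18 hours at 37 degrees C. Viability was read by CellTiter-Glo luminescence. Media-only wells were set as complete cell-killing and DMSO as no toxicity.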
DT40 TDP1 CPT: DT40-hTDP1 cell growth loss with CPT | chicken DT40 Tdp1-/-;hTDP1 cells + 20 nM CPT, ATP luminescence, 48 h | Potency, µM (titrated, usually from 46.2 µM), most hits filed as inhibitors | actives 12% (n = 420,000) | AID 686979; further: nearly all actives have a fitted effect of over 55% in size
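Chicken DT40 Tdp1-/- cells stably complemented with human TDP1 were seeded at 400 cells/well in medium containing 20 nM camptothecin, exposed to pin-transferred compounds, and grown at 37 °C for at least 48 hr. Viability was read as ATP luminescence.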
TGFb inhibitor: TGF-b pathway inhibition | HepG2 CAGA-GFP TGF-b/SMAD3 reporter, GFP fluorescence, 18 h; TGF-beta stimulated, 500 pg/mL final | AID 588855 | Potency, µM (top dose mostly 46.1 µM), actives largely listed as inhibitors | actives 1.2% (n = 410,000); further: nearly all actives have a fitted effect of over 65% in size
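Smad-responsive CAGA-GFP expression was quantified in HEPG2 cells exposed to compounds and 500 pg/mL final TGF-beta for 18 h at 37 degrees C; unstimulated wells defined full inhibition.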
Hits are given with their value; – = inactive; ? = inconclusive; · = no result shown; [ ] = another dose, or the depositor's remark. The call rests on the fitted dose curve; in most records, active means well fitted curve in the direction sought with a large enough effect; inconclusive means small, poorly fitted or top-dose-only effect, or another doubt; inactive means no such curve, though single readings can be large; an effect the other way counts as inactive or inconclusive.

SMILES | DT40 TDP1 no CPT | ATXN2 expr inh | ATXN viability | HepG2 viability | DT40 TDP1 CPT | TGFb inhibitor
COc1ccc(Cl)cc1-c1cc(C(=O)Nc2ccc(C)c(NS(C)(=O)=O)c2)[nH]n1 | 21µM | 22µM | 16µM | – | 18µM | ?
CCOc1ccc(-n2c(SCC(=O)NC3CCCCC3)nc3c([nH]c4ccccc43)c2=O)cc1 | ? | · | · | – | ? | –
COc1cccc(CN(C)C(=O)C2CCN(S(=O)(=O)c3ccc(C)cc3)CC2)c1OC | – | – | – | – | – | –
N#Cc1ccc(C23OCCN2CCn2nc4ccccc4c23)cc1 (stereo not given) | ? | – | – | – | ? | –
CC1CC(C)CN(C(=O)CCC(=O)Nc2nnc(C3CCCCC3)s2)C1 (stereo not given) | ? | – | – | – | ? | –
COc1ccc2c(CNCc3cccs3)c(C(=O)O)n(Cc3cccc(F)c3)c2c1 | ? | – | ? | – | – | –
CC(NC(=O)c1ccco1)C(=O)N1CCN(c2cccc(C(F)(F)F)c2)CC1 (stereo not given) | 10µM | – | – | – | 13µM | –
CC(NCc1cc(Br)ccc1OCC(N)=O)C12CC3CC(CC(C3)C1)C2 (stereo not given) | 18µM | · | ? | – | ? | ?
CCCCNC(=O)c1ccccc1C(=O)NC1(C(=O)NCCCC)CCCC1 | – | – | – | – | – | –
CC1CCCN(c2c(S(=O)(=O)c3ccccc3)cnc3ccc(Cl)cc23)C1 (stereo not given) | – | – | – | – | – | –
Cc1ccc(-n2nnnc2CNC(=O)c2cc(C(F)(F)F)cc(C(F)(F)F)c2)cc1C | 16µM | · | · | – | ? | ?
Cc1ccc(NC(=S)Nc2ccc(Cl)c(Cl)c2)c(OC(F)F)c1 | 18.4µM | ? | ? | – | 20.6µM | ?
O=C1C(=Cc2ccco2)CCC1=Cc1ccco1 | 16µM | – | – | – | 23µM | ?
CC(Oc1cccc(Cl)c1)C(=O)N1CCN(c2ncccn2)CC1 (stereo not given) | – | – | – | – | – | –
Cc1ccc(NC(=O)CCc2ccc(C)o2)c(C)c1 | – | – | – | – | ? | –
O=C(/C=C/c1cccc(O)c1)c1cccnc1 | 23.1µM | – | ? | – | 8.2µM | ?
O=C(COc1ccc(Cl)cc1)Nc1ncc([N+](=O)[O-])s1 | 23µM | ? | ? | – | 26µM | ?
COc1ccc(-n2c(SCC(=O)C(C)(C)C)nc3c(sc(=S)n3-c3ccccc3)c2=O)c(OC)c1 | 11.6µM | – | – | – | 13µM | –
Cc1ccc(NC(=O)COC(=O)c2cccc3c2C(=O)c2ccccc2C3=O)c(C)c1 | ? | ? | ? | – | ? | –
COc1ccc(N2CCN(C(=O)CSc3nc4ccccc4nc3Cc3ccc(Cl)cc3)CC2)cc1 | ? | · | · | – | 20.6µM | –
COc1ccc(CCNC(=S)Nc2ccccc2C)cc1 | ? | – | – | – | ? | –
COc1ccc(C(=O)Nc2ccc3c(c2)CCCN3S(=O)(=O)c2ccc(C)cc2)cc1 | 13µM | – | – | – | 21µM | ?
CSc1ccccc1OCc1cc(C(=O)N(Cc2nccn2C)C(C)C)no1 | ? | – | – | – | 18.4µM | –
O=c1c2c(nc3cc(-c4cccc(Cl)c4)[nH]n13)CCC2 | ? | – | – | – | ? | –
N#Cc1c(C(F)(F)F)cc(-c2ccccc2)nc1SCC(=O)Nc1sc2c(c1C#N)CCC2 | 10.3µM | – | – | – | 13µM | –
SMILES | DT40 TDP1 no CPT | ATXN2 expr inh | ATXN viability | HepG2 viability | DT40 TDP1 CPT | TGFb inhibitor
CN(C)c1ccc(/C=C2\C=Cc3ccccc32)cc1 | ? | · | · | – | – | –
CCOC(=O)c1ccc(S(=O)(=O)NC2CCC(C)CC2)cc1 (stereo not given) | 21µM | – | – | – | 16µM | ?
Fc1ccc(-c2nn(-c3ccccc3)cc2CNCc2ccccc2)cc1 | ? | –[11.3 µM] | – | – | ? | ?
COc1cccc(NC(=O)CN(C)C(=O)C2CCN(C(=O)c3ccccc3C)CC2)c1 | – | – | – | – | – | –
CCOc1ccc(-c2nc(C#N)c(NCCCOC)o2)cc1 | 6.51µM | – | – | – | 8.2µM | –
C=CCNc1cc(=O)n(Cc2ccccc2)c(=O)[nH]1 | 18µM | – | – | – | ? | –
NC(=O)c1nsc(C(=O)N(CC(=O)NC2CCCCC2)c2ccc(Cl)cc2)c1N | ? | – | – | – | ? | –
CC(=O)c1ccc(NC(=O)CCc2ccc(C)o2)cc1 | – | – | – | – | – | –
COC(=O)C1=C(N)c2c(F)cccc2C1(C#N)c1ccc(F)cc1 (stereo not given) | ? | – | – | – | ? | –
COC(=O)c1scc(-c2ccc(C)cc2)c1S(=O)(=O)N1CCN(c2ccc(C)cc2C)CC1 | 9.2µM | – | – | – | 14.6µM | –
CCc1ccc2c(c1)C(O)(CC(=O)c1cccs1)C(=O)N2 (stereo not given) | ? | – | – | – | ? | –
COc1ccc(C(CNC(=O)c2cccc(S(=O)(=O)Nc3ccccc3OC)c2)N2CCCCC2)cc1 (stereo not given) | ? | – | ? | – | 18.4µM | –
O=C(N/N=C/c1cccc(F)c1)c1c(O)c2ccccc2[nH]c1=O | 2.3µM | – | – | – | 2.3µM | –
CC(C)NC(=O)C1(C)CCCCN1Cc1ccc(OCc2ccccc2)cc1 (stereo not given) | 1.6µM | – | – | – | 2.3µM | ?
COc1ccccc1OCc1ccc(C(=O)N2CCCCC2)o1 | – | – | – | – | – | –
O=S(=O)(c1ccc(NC(=S)N/N=C/c2ccc(O)c(O)c2)cc1)N1CCOCC1 | – | – | – | – | – | ?
O=C(Cn1c(=O)c(CNc2ccccc2)cc2cc3c(cc21)OCCO3)Nc1ccccc1Cl | ? | · | · | – | – | –
Cc1sc(NC(=O)CN(Cc2ccccc2)C(=O)C2CC2)c(C(N)=O)c1C | 4.6µM | – | – | – | 8.2µM | ?
COC(=O)c1ccccc1Oc1ccc(NC(=O)CCCl)cc1 | ? | – | – | – | – | –
COc1ccc(C2Nc3ccccc3C(=O)N2C2CCCCC2)cc1 (stereo not given) | ? | · | – | – | ? | –
CCCn1c(SCC(=O)c2cc(C)n(-c3cc(C)on3)c2C)n[nH]c1=O | ? | – | – | – | ? | –
CC[C@H](C=C[C@@H](C)[C@H]1CC[C@H]2[C@@H]3CC=C4C[C@@H](O)CC[C@]4(C)[C@@H]3CC[C@]12C)C(C)C | · | – | · | · | · | ·
COc1ccc(C(=O)Oc2c(Sc3ccc(Cl)cc3)c(C)nn2C(C)(C)C)cc1OC | ? | – | – | – | 23µM | –
